Bioassay records: PubChem, National Center for Advancing Translational Sciences (NCATS)
TrxR1 substrate: is turned over as a substrate by rat TrxR1; O89049; purified TrxR1 substrate turnover, NADPH consumption readout; Potency, µM (top dose mostly 114 µM), inactives show at the top dose activity change, negative = substrate turnover; 0.01% of 390,000 active; AID 588456; also: % is scaled to controls: 0 for no effect and ±100 for the full control effect; nearly all actives have a fitted effect of over 50% in size
Target sequence (O89049 whole entry, looked up): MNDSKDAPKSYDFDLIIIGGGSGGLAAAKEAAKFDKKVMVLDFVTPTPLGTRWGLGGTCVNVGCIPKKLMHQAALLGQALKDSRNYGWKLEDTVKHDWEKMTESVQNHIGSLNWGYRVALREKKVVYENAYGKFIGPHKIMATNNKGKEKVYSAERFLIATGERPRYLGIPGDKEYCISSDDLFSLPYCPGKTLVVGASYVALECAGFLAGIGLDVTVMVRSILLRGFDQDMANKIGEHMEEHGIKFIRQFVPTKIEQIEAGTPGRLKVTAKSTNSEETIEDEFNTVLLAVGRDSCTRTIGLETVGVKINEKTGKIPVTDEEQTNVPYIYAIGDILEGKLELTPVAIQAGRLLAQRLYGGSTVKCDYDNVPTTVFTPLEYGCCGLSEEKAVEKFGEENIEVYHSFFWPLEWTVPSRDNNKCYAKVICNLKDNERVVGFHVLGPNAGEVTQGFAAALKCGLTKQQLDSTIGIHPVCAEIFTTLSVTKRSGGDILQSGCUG
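Rat TrxR1, dispensed at 90 nM, was prereduced with 400 uM NADPH (final) for 5 min at ~22 deg C, then incubated with compound 15 min before 400 uM selenite. A first-read NADPH fluorescence drop versus no-compound background flagged substrates.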
rTrxR1 inhibitor: blocks rat thioredoxin reductase 1 | Potency, µM (top dose mostly 114 µM), inactives show at the top dose activity change, negative = inhibition, actives largely listed as inhibitors | 1% of 390,000 active | O89049 | recombinant rTrxR1, NADPH fluorescence consumption, selenite substrate; also: % is scaled to controls: 0 for no effect and ±100 for the full control effect; nearly all actives have a fitted effect of over 65% in size
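Rat TrxR1 (90 nM in the dispensed reagent) was pre-reduced with 400 uM NADPH for 5 min at room temperature, then incubated with compound for 15 min. After 400 uM selenite was added, NADPH fluorescence (Ex 340/Em 450 nm) was followed for 8 min.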
GALK inhibitor: blocks human galactokinase activity; Potency, µM (series often up to 57.5 µM), inactives show top-dose activity change, negative = inhibition, most hits filed as inhibitors; P51570; AID 1868; Purified GALK, Kinase-Glo residual ATP luminescence; 0.007% of 270,000 active; also: % is scaled to controls: 0 for no effect and ±100 for the full control effect
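Compounds were pin-transferred into ATP buffer (35 uM final), then GALK plus galactose (5 nM, 100 uM final) was added. After 1 h at room temperature, Kinase-Glo Plus was added and luminescence read after 10 min.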
A549 tox: A549 cytotoxicity, counter-screen for Nrf2 inhibitors; A549 ARE-Fluc cells, CellTiter-Fluor viability, 18-24 h; Potency, µM (highest dose often 46 µM), without a hit: top-dose activity change, negative = cytotoxicity, usual class: inhibitors; 0.16% of 390,000 active; AID 504648; also: % is scaled to controls: 0 for no effect and ±100 for the full control effect
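A549 ARE_Fluc cells in 5% FBS OPTI-MEM were exposed to compounds in concentration-response for 18-24 h at 37 deg C. Viability was read by CellTiter-Fluor fluorescence (Ex 405/Em 525) after 30 min, before the luciferase read.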
Nrf2 inh: blocks Nrf2 signaling; A549 ARE-Fluc reporter, luciferase luminescence, 18-24 h; Potency, µM (top dose mostly 46 µM), for inactives: top-dose activity change, negative = inhibition, hits mostly inhibitors; 2.1% of 360,000 active; also: % is scaled to controls: 0 for no effect and ±100 for the full control effect; nearly all actives have a fitted effect of over 60% in size
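Cells were seeded and rested 2 h, then exposed to compounds for 18-24 h. CellTiter-Fluor was read first as a viability measure. BugLite was added 15 min before the final luminescent read of ARE-luciferase activity in A549 cells.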
Nrf2 ARE act: activators of Nrf2 (ARE) signaling. AREc32 ARE-luciferase reporter (MCF7-derived line), luminescence, 24 h. Potency, µM (top dose mostly 46.1 µM), for the others: at the top dose activation, most hits filed as activators. 0.31% of 410,000 active. AID 624171; also: % of control where 0% means no effect; nearly all actives have a fitted effect of over 65% in size
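AREc32 cells carrying an ARE-driven firefly luciferase reporter were seeded at 1000 cells/well in OPTI-MEM with 5% FBS, then exposed to compound for 24 hr at 37 deg C. Luminescence was read with Steady-Glo after 30 min at RT.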
An asterisk follows results filed as active; u = inconclusive; x = no result shown; [ ] = dose if it differs, or a comment. Rows were chosen to be rich in hits. Some 3% of all compounds tested hit in one or more screens of this group. Calls follow the shape of the dose curve; as a rule, active = well fitted curve in the direction sought with a large enough effect; inconclusive = small, poorly fitted or top-dose-only effect, or another doubt; inactive = no such curve, though single readings can be large; an effect the other way counts as inactive or inconclusive. Potency is read from the fitted curve at half-maximal effect.

SMILES	TrxR1 substrate	rTrxR1 inhibitor	GALK inhibitor	A549 tox	Nrf2 inh	Nrf2 ARE act
Cc1ccc(N2C(=O)NC(=O)/C(=C\c3cnc(-c4ccccc4)nc3)C2=O)cc1	2.0%	3.55µM*	3.5%	3.8%	1.1%	2.1%
Cc1ccc(N2C(=O)NC(=O)/C(=C/c3cnn(-c4ccc(C)cc4)c3)C2=O)cc1	-1.8%	u	-4.4%	1.2%	u	3.0%
CC(=O)O[C@@H]1CC[C@]2(C)C3CC[C@@]4(C)C(C[C@@H](O)[C@@H]4O)C3[C@@H](OC(C)=O)C[C@H]2C1 (stereo partly specified)	0.1%	9.6%	x	-1.4%	-20.1%	-0.1%
Cc1onc(-c2ccccc2Cl)c1C(=O)OCC(=O)c1ccc2c(c1)OCCO2	6.6%[57.1 µM]	25.9%[57.1 µM]	4.2%	-14.7%	u	-0.7%
CCCC1=Nc2cc(C(=O)NCCc3ccc(OC)cc3OC)ccc2Sc2ccccc21	-5.4%	5.9%	x	7.4%	18.4µM*	0.3%
CCc1ccc(NC(=O)CN2C(=O)C3(SCC(=O)N3c3ccc(F)c(F)c3)c3ccccc32)cc1 (stereo unspecified)	-17.0%	-9.9%	x	-16.8%	u	5.0%
CN1C(=O)/C(=C\c2ccc(Br)s2)C(=O)NC1=S	-4.7%	3.16µM*	5.7%	-1.3%	-7.0%	0.0%
CC(c1ccccc1)[n+]1ccccc1 (stereo unspecified)	6.5%	17.3%	x	-3.3%	18.4µM*	-0.7%
Cc1sc(NC(=O)Cn2c(=O)oc3ccccc32)nc1-c1ccc(Cl)cc1	-16.1%	-10.7%	0.2%	-1.2%	u	0.0%
CCC(=NCc1ccc2c(c1)OCO2)c1c(O)n(C2CCCCC2)c(=O)[nH]c1=O	-5.6%	-6.6%	1.0%	x	11.6µM*	1.1%
Cc1cn2c(=O)cc(COC(=O)c3ccccc3F)nc2s1	4.0%[57.1 µM]	6.5%[57.1 µM]	x	0.7%	u	4.5%
CCOc1ccc(C(=O)N2CCC(c3noc(-c4ccc(S(=O)(=O)N5CCCC5)cc4)n3)CC2)cc1	-9.5%	20.5%	x	-17.2%	14.6µM*	-0.7%
CC1CCN(C(=O)C2CCN(c3nnc(-n4cccc4)s3)CC2)CC1	-4.0%	6.9%	0.8%	-11.6%	u	0.3%
O=C1NC(=O)N(c2ccc(F)cc2)C(=O)/C1=C/c1ccsc1	0.6%[57.1 µM]	u	6.9%	4.0%	11.3%	5.1%
COC(=O)C1=C(c2ccc3ccccc3c2)C[C@@H]2CC[C@H]1N2C	11.0%[57.1 µM]	30.2%[57.1 µM]	x	-1.4%	14.5%	0.3%
O=C1NC(=S)NC(=O)C1=Cc1ccc(Br)s1	2.2%	4.47µM*	3.3%	-0.7%	3.3%	5.7%
CC1Cc2cc(S(=O)(=O)N(Cc3ccccc3)C(C)C)ccc2N1C(=O)C1CCC1 (stereo unspecified)	-2.8%	6.7%	x	1.1%	u	8.5%
Cc1ccc(Cn2c(SCc3ccc(C(=O)NC4CCCC4)cc3)nc3ccncc32)cc1	3.3%	5.9%	x	-13.4%	u	-3.6%
CN1CCC23CCCC[C@H]2C1Cc1ccc(O)cc13 (stereo partly specified)	x	-0.2%	x	x	x	x
CSc1ncc(/C=C2/C(=O)NC(=O)N(c3ccc(Cl)cc3)C2=O)cn1	-0.5%[57.1 µM]	6.31µM*	-0.6%	-2.9%	u	0.0%
CC1=NN(c2ccccc2)C(=O)/C1=C/c1c(O)[nH]c(=S)[nH]c1=O	u	17.8µM*	-4.4%	-2.8%	3.5%	0.3%
Cc1ccc(N2C(=O)NC(=O)/C(=C/c3ccoc3)C2=O)cc1	-6.4%[57.1 µM]	-5.2%[57.1 µM]	x	2.8%	0.5%	0.1%
C=CCn1c(O)c(C(C)=NCc2ccc3c(c2)OCO3)c(=O)[nH]c1=O	5.6%[11.4 µM]	6.3%[11.4 µM]	-2.3%	2.8%	20.6µM*	3.3%
COC(=O)C1=C(C(=O)OC)C2OC1c1cc3ccccc3cc12	1.4%	2.51µM*	x	-14.5%	20.6µM*	-3.5%
CC(=O)[C@H]1CCC2C3CC[C@H]4C[C@@H](O)CC[C@]4(C)C3CC[C@@]21C (stereo partly specified)	-11.4%	11.7%[57.1 µM]	x	10.9%	10.7%	-0.1%
CC(=NCc1ccc2c(c1)OCO2)c1c(O)n(Cc2ccccc2)c(=O)[nH]c1=O	-6.1%[57.1 µM]	8.1%[57.1 µM]	2.2%	8.7%	u	-0.6%
